Rows were chosen to be rich in hits. Some 0.87% of all compounds tested hit in one or more screens of this group.
Calb biofilm kill: kills Candida albicans biofilms; C. albicans biofilm + clotrimazole, Alamar Blue; inhibition, % at 6 µM; hit rate 0.14% among 85,000;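 active = inhibition above 20%; inactive = inhibition below 20%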;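 also: preformed 24 hr biofilms exposed to compound for 48 hr; 0% = biofilm without compound and 100% = blank killed by clotrimazole plus chlorhexidine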
MRP resist rev: compounds reversing MRP-mediated drug resistance. H69AR cells + 2 uM doxorubicin, CellTiter-Glo, 72 h. differential viability (reversal), % at 10 µM. hit rate 0.04% among 85,000. AID 602;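 active = viability drop by adding the cancer drug above about 55%, with treated viability meeting a 40% cutoff, limit read from the data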;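 also: viability without doxorubicin minus viability with 2 µM doxorubicin for each compound; larger differential means the compound sensitizes cells more to doxorubicin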
MRP-1 activ: activators of MRP-1; AID 799; hit rate 0.61% among 140,000; viability increase, % at 10 µM; H69AR cells + doxorubicin, viability rescue, CellTiter-Glo;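 active = viability gain under doxorubicin at or above a set limit, the compound median plus 3 SD, cut at about 4.7% in these data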;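 also: MRP-1 overexpressing cells given doxorubicin 25 µM after compound pretreatment; 18-22 h compound pretreatment then 72 h with doxorubicin before readout; 0% = doxorubicin-only wells and 100% = vehicle-treated cells without doxorubicin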
sEH inhibitor: blocks human soluble epoxide hydrolase activity; P34913; recombinant human sEH enzymatic activity assay; inhibition, % at 2 µM; hit rate 0.34% among 91,000; in the data active = inhibition above about 80%
Target sequence (P34913 whole entry, looked up): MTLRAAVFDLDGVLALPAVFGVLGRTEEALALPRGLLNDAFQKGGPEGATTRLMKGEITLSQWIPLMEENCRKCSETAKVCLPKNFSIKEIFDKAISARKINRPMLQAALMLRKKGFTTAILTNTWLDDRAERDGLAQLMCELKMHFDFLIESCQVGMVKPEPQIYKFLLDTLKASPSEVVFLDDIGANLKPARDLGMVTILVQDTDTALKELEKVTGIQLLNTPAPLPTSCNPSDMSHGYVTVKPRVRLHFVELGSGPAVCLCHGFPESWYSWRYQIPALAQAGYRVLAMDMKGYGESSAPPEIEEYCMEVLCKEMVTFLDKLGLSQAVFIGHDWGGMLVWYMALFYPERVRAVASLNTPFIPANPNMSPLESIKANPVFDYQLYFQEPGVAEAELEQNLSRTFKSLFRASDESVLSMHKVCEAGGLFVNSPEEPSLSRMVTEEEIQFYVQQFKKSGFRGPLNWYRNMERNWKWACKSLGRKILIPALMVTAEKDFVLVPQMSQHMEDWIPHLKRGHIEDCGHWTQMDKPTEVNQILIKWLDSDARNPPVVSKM
sEH act: increases human soluble epoxide hydrolase activity | P34913 | purified human sEH enzymatic activity, activator screen | activation, % at 2 µM | hit rate 0.04% among 91,000 | AID 717; in the data active = activation above about 37%
Active calls of the source: *; . = no result given.

SMILES	Calb biofilm kill	MRP resist rev	MRP-1 activ	sEH inhibitor	sEH act
CC(=O)NCc1ccc2[nH]c(C)cc2c1	12	9	-1	.	.
CCOC(=O)C1=C(C)Nc2ncnn2C1c1cccnc1 (stereo not given)	6	-12	177*	12	-9
Nc1cc(C(=O)O)c(Oc2ccc(Cl)cc2Cl)cc1C(=O)O	.	.	0	.	.
C[C@H](C(=O)C=[N+]=[N-])N1C(=O)c2ccccc2C1=O	-1	-1	12*	-15	14
COC(=O)N/N=C/c1ccc(-c2ccc(C)c(Cl)c2)o1	.	.	7.5*	.	.
Cn1cc(Br)c(C(=O)NNC(=O)c2ccc(Br)cc2)n1	.	.	7.6*	.	.
CCC(C)(C)n1nnnc1C(c1cc2cc(C)ccc2[nH]c1=O)N1CCCc2ccccc21 (stereo not given)	2	6	-2	6	-4
O=C(Nc1cccc(C(F)(F)F)c1)NC1CCCCC1	0	23	-1	94*	-94
COC(=O)c1sc2nc(CN3CCN(c4ccc(OC)cc4)CC3)[nH]c(=O)c2c1C	.	.	-2	.	.
CC1CCCN(S(=O)(=O)c2ccc(NC(=O)c3cccc(-n4cnnn4)c3)cc2)C1 (stereo not given)	-1	-4	-4	96*	-96
Cc1ccc(C(=O)CCC(=O)Nc2ccc(Cl)c(S(=O)(=O)Nc3cccc(Cl)c3)c2)cc1	.	.	7.8*	.	.
CC12CCC(C(=O)N(CC(O)CN3CCCCCC3)C1=O)C2(C)C (stereo not given)	.	.	0	.	.
Cc1nc(OCc2ccccc2)c2sc3nc4c(cc3c2n1)COC(C)(C)C4	0	18	6.1*	-27	25
COc1ccc(CNc2nc(NCc3ccc(OC)cc3)n(S(C)(=O)=O)n2)cc1	5	11	5.1*	6	-2
CC(C)NC(=O)C(=O)NCCc1ccc(Cl)cc1	1	19	4.8*	5	-4
CC(C)CNC(=O)c1ccc(NC(=O)c2cccs2)cc1	.	.	1	.	.
CC(/C=N/N1CCN(c2ccccn2)CC1)=C\c1ccccc1	.	.	5.0*	.	.
O=C(CSc1nnc(-c2ccccc2)n1-c1ccccc1)NCc1ccco1	3	11	-1	14	-13
CCCC1=NN(c2ccc([N+](=O)[O-])cc2)C(=O)/C1=C\N(C)C	.	.	-2	.	.
CCOC(=O)C1=C(CSc2nc(-c3ccccc3)ccc2C#N)OC(N)=C(C#N)C1c1ccc(OC)cc1 (stereo not given)	4	9	-2	.	.
COc1cccc(NC(=S)N/N=C2/CCCCc3ccccc32)c1	.	.	0	.	.
CC(=O)c1cccc(NC(=O)NC2CCCCC2)c1	9	6	1	69	-69
CCOc1ccccc1CN1C(=O)c2ccccc2C1C(=O)NC(C)CC (stereo not given)	8	2	-1	13	-12
COc1ccc(NC(=O)C(C/C=C(/C)Cl)C(C)=O)cc1 (stereo not given)	21*	5	-4	-8	11
Cc1cccc(Cc2cnc(NC(=O)CN3C(=O)/C(=C/c4ccccc4)SC3=S)s2)c1	.	.	5.6*	16	-18
SMILES	Calb biofilm kill	MRP resist rev	MRP-1 activ	sEH inhibitor	sEH act
Oc1ccccc1-c1cc(-c2ccccc2)no1	.	.	-4	5	-3
Cc1ccc(Cl)cc1N1CCN(C(=O)Cc2ccc(-n3c(=O)[nH]c4ccsc4c3=O)cc2)CC1	.	.	9.7*	.	.
C=CCNC(=S)NNC(=O)COc1ccc(Br)cc1	.	.	6.4*	.	.
C=CCN1C(=O)CSc2ccc(C(=O)NCCC3=CCCCC3)cc21	3	-19	-3	89*	-89
Cc1ccc(CNS(=O)(=O)/C=C/c2ccc3c(c2)OCO3)cc1	.	.	-4	.	.
CC(=O)Nc1ccccc1C(=O)C(=O)Nc1cccc(F)c1	.	.	.	-43	39*
COc1ccccc1C1C(C(=O)c2sc(C)nc2C)=C(O)C(=O)N1CCN1CCOCC1 (stereo not given)	.	.	7.6*	.	.
CCn1c(CNC(=O)COc2ccc(C(C)C)cc2)nnc1SCC(=O)Nc1ccccc1C(C)C	.	.	6.2*	50	-49
COCC(=O)n1nc(NCc2ccc(OC)cc2)nc1NCc1ccc(OC)cc1	2	10	2	-4	4
Cc1nc(=O)c(-c2ccccc2)c(C)n1-c1ccccc1O	4	-7	2	.	.
Cc1ccc(CSCCNC(=O)c2ccc(Cl)c(S(=O)(=O)N3CCOCC3)c2)cc1	3	-6	1	74	-73
Cc1ccc(OCCN2CCN(C(=O)CCC(=O)Nc3nnc(C)s3)CC2)cc1	7	8	7.8*	3	0
COc1cccc(C2CC(c3ccccc3OC)n3ncnc3N2)c1 (stereo not given)	9	-42	-4	2	-1
CC1CC(N(C(=O)c2ccccc2Cl)c2ccccc2)c2ccccc2N1 (stereo not given)	.	.	-6	7	-8
COc1ccc(C2NC(=S)NC(O)(C(F)(F)F)C2C(=O)c2cccs2)cc1 (stereo not given)	.	.	-2	.	.
O=C1c2ccccc2-c2nc3ccccc3n21	3	7	8.3*	-2	8
